Shown are actives, neighbours in structure and some others; about 1.5% of the full set was active somewhere.
Efflux pump inh – antifungal efflux pump inhibition, Nile Red retention. inhibition, % at 10 µM. hit rate 0.44% among 330,000. S. cerevisiae Candida pump triplex;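 active means plate passing quality check with inhibition over a set limit, or well fluorescence over plate mean plus 4 SD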;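 further: Nile Red retained in pooled yeast measured as flow cytometry median fluorescence; higher means more Nile Red kept so more efflux inhibition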
PolyA inh – inhibitors of polyadenylation in S. cerevisiae. S. cerevisiae SKY197-pL101 polyadenylation reporter, beta-gal luminescence; efflux-impaired pdr1/pdr3 knockout yeast; score 100 = 6 SD above DMSO. hit rate 0.02% among 300,000. activity score, % at 12 µM. AID 1875;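 active means lowest replicate activity score at least 50, where 100 means six control SD above control mean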;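 further: yeast exposed to compound for 9 h at 30 °C; higher score means more reporter readthrough which indicates perturbed polyadenylation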
NALP1 yeast inh – blocks the NALP1 inflammasome reconstituted in yeast | S. cerevisiae NALP1/ASC/caspase-1 growth, X-gal OD620, 72 h | inhibition, % at 10 µM | hit rate 0.61% among 280,000; in the data active means inhibition mostly above about 24%, no sharp cut-off; inactive means mostly below about 32%
NALP3 yeast inh – blocks the NALP3 inflammasome reconstituted in yeast; Yeast reconstituted NLRP3/ASC/caspase-1, beta-gal luminescence, 24 h; inhibition, % at 10 µM; hit rate 0.39% among 330,000;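 active means inhibition of 50% or more; inactive means inhibition below 50%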
HDAC3 inhib – inhibitors of human histone deacetylase 3; O15379; recombinant HDAC3, fluorogenic peptide/trypsin coupled, fluorescence; inhibition, % at 8.3 µM; hit rate 0.15% among 320,000; in the data active means inhibition above about 26%, passing the limit was not always enough
JMJD2C inh – blocks human GASC-1 demethylase activity. GST-JMJD2C(1-420) H3K9me3 demethylation, DELFIA europium. inhibition, % at 2.35 µM. hit rate 0.069% among 330,000. AID 2099;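 active means more than half of a compound's replicate wells show inhibition beyond 50%, single wells judged on their own value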;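 further: signal counts dimethyl H3K9 product captured on neutravidin plate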
Target sequence (Q9H3R0 1-420 limits assumed): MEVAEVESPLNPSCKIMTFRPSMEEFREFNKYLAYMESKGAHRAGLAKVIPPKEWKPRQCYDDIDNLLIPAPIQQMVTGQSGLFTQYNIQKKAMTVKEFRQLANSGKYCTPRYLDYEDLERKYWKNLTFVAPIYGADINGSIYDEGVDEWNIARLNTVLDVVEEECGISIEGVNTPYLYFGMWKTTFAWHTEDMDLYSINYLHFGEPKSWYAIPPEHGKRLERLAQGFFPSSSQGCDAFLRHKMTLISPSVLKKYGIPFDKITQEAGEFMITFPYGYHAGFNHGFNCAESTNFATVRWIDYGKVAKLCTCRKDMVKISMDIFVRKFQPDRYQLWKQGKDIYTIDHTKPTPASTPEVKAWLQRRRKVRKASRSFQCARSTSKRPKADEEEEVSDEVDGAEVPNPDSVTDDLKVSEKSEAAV
NALP3 yeast conf – NALP3 inhibition confirmation in yeast; shares compounds with NALP3 yeast inh; yeast expressing human NALP3, luminescence; inhibition, % at 10 µM; hit rate 81% among 1,300; AID 435006; in the data active means inhibition above about 48%
Casp1 ASC ctr – active in yeast caspase-1-ASC counter-screen for NALP3 inhibitors | shares compounds with NALP3 yeast inh | yeast expressing Caspase-1-ASC, luminescence counter screen | inhibition, % at 10 µM | hit rate 66% among 1,000 | AID 488784
NALP3 retest – confirmation retest of NALP3 inhibitors in yeast | shares compounds with NALP3 yeast inh | yeast expressing human NALP3, luminescence read-out | inhibition, % at 10 µM | hit rate 53% among 1,000 | AID 488794
Large screens that a line does not name were inactive (follow-up assays come after a bar, where shown). Unless noted, no stated cut-off is given here; in the data, active means inhibition above about 50%; inactive means the rest.

Cc1nn(S(=O)(=O)c2ccccc2)c(C)c1S(=O)(=O)N1CCOCC1	none
COc1ccc(N2CCN(CCNC(=O)c3c(C)cc(=O)oc3C)CC2)cc1	NALP1 yeast inh 27.7, NALP3 yeast inh 66.9 (no result: HDAC3 inhib) | NALP3 yeast conf 79.6 | Casp1 ASC ctr 86.0 | NALP3 retest 90.7
Cc1cc(C)c(C)c(S(=O)(=O)NC2CCCCC2)c1C	NALP3 yeast inh 52.7 | NALP3 yeast conf inactive | Casp1 ASC ctr inactive | NALP3 retest inactive
COCC1CCN(C(=O)CC2C(=O)NCCN2Cc2cccc(Oc3ccccc3)c2)CC1 (centres undefined)	none
COc1ccc(C2C(C(C)=O)=C(C)N=c3s/c(=C\c4ccco4)c(=O)n32)c(OC)c1 (centres undefined)	none
C#CCOCCOCCOCCNc1nc(N2CCN(C(=O)[C@H](CC(N)=O)n3cc(C(N)[C@@H](C)CC)nn3)CC2)nc(N2CCN(C(=O)[C@H](CCC(=O)O)n3cc([C@@H](N)CCCCN)nn3)CC2)n1 (some centres undefined)	none (no result: PolyA inh, NALP1 yeast inh)
Cc1ccc(C(=O)/C=C/Nc2ccccn2)cc1	NALP3 yeast inh 53.0 (no result: NALP1 yeast inh) | NALP3 yeast conf inactive
O=C(Nc1ccc2oc(-c3ccccc3)nc2c1)c1ccco1	NALP3 yeast inh 76.5 | NALP3 yeast conf inactive
COc1cc(Cl)c(S(=O)(=O)N2CCCC2)cc1Cl	NALP3 yeast inh 66.4 | NALP3 yeast conf 70.1
S=C1SCN(Cc2cccnc2)CN1Cc1cccnc1	NALP1 yeast inh 69.3, NALP3 yeast inh 56.8 | NALP3 yeast conf 58.2 | Casp1 ASC ctr inactive | NALP3 retest inactive
CCN(CC)CCN(C(=O)/C=C/c1cccs1)c1nc2ccc(Cl)cc2s1	none
CCOC(=O)c1ccc(S(=O)(=O)NC2CC2)cc1	none
Cc1noc(/C=C/c2cccnc2)c1[N+](=O)[O-]	NALP3 yeast inh 80.1 | NALP3 yeast conf 87.3 | Casp1 ASC ctr 84.6 | NALP3 retest 54.2
CC[C@]12c3[nH]c4ccc(OC)cc4c3CCN1C(=O)C(CC(=O)NC(C)(C)C)C[C@@H]2C(=O)N1CCN(C(=O)c2ccco2)CC1 (some centres undefined)	none (no result: PolyA inh, NALP1 yeast inh, NALP3 yeast inh, HDAC3 inhib, JMJD2C inh)
CCOc1ccc(C(=O)Nc2ccccc2CC)cc1[N+](=O)[O-]	NALP3 yeast inh 53.3 | NALP3 yeast conf 60.0 | Casp1 ASC ctr 52.9 | NALP3 retest 55.4
Cc1nc2ccccc2n1CCc1nc2c3ccccc3nc(SCC#N)n2n1	none
O=C(Nc1ccc(F)c(Cl)c1)c1ccccc1	NALP3 yeast inh 61.3 (no result: PolyA inh, NALP1 yeast inh) | NALP3 yeast conf 82.2 | Casp1 ASC ctr 70.0 | NALP3 retest 63.1
CC(C)c1ccc(NC(=O)c2cc(Br)ccc2Br)cc1	none
CCCSC1=N/C(=C/c2ccsc2)C(=O)N1c1ccccc1	none
CCOC(=O)c1c(NC(=O)C2CCCO2)sc(C)c1C (centres undefined)	none
O=c1c2ccccc2sn1-c1ccc(F)cc1	none (no result: PolyA inh, NALP1 yeast inh)
COc1cc(S(=O)(=O)N2CCCC2)c(C)cc1C	NALP3 yeast inh 59.8 | NALP3 yeast conf 77.0 | Casp1 ASC ctr 57.7 | NALP3 retest inactive
Cc1ccc(C2=NN(S(C)(=O)=O)C(c3cccs3)C2)cc1 (centres undefined)	none
O=C(COc1ccc(Cl)cc1Cl)N(c1ccccn1)C1CCCCC1	none
CC(C)COC(=O)N1CCN(S(=O)(=O)c2ccc3c(c2)CCC3)CC1	NALP3 yeast inh 52.6 (no result: PolyA inh, NALP1 yeast inh) | NALP3 yeast conf 51.5 | Casp1 ASC ctr inactive | NALP3 retest inactive
O=C(Cn1nc(-c2ccccc2)ccc1=O)NCC1COCCO1 (centres undefined)	none
CCc1sc(C(=O)NCCCn2ccnc2)cc1Br	none
CCOC(=O)N=Nc1c2ccccc2c2nc3no[nH]c3nc12	NALP3 yeast inh 86.3 (no result: Efflux pump inh, HDAC3 inhib) | NALP3 yeast conf 91.6 | Casp1 ASC ctr 71.5 | NALP3 retest 61.9
O=C(Nc1ccc(Nc2ccccc2)cc1)c1ccco1	NALP3 yeast inh 74.7 | NALP3 yeast conf 70.3 | Casp1 ASC ctr 78.6 | NALP3 retest 74.7
C#Cc1ccc([C@@H]2C=C(C(=O)OCC=C)O[C@H](OCCCCO)C2)cc1	none
Cc1c(Cc2ccccc2)sc(NC(=O)c2ccco2)c1C(N)=O	NALP3 yeast inh 85.4 | NALP3 yeast conf 92.0 | Casp1 ASC ctr 95.0 | NALP3 retest 85.8
O=C(Nc1ccc(Nc2ccccc2)cc1)c1ccc(F)cc1	NALP3 yeast inh 62.4 | NALP3 yeast conf 78.0 | Casp1 ASC ctr 58.9 | NALP3 retest 53.2

Screening results from PubChem BioAssay.
